Laboratory results taken from PubChem BioAssay AID687020 (Broad Institute, 2013).
The whole screen tested about 1,400 compounds, of which about 100 (7.1%) were called active. The rule behind the calls is not given here. These entries were drawn from the full list. Measured potencies and affinities stand elsewhere.

Assay: viability loss in Vero cells – cell-based, plate reader, cherry-pick samples, cytotoxicity control, dose response (AID 687020);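 note: compounds incubated with cells for three days before luminescence read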
Settings: series mostly up to 19.5 µM

Compound | outcome
Cc1noc(C)c1NC(=O)N(C)C[C@H]1OCCCC[C@H](C)Oc2ccc(NC(=O)NC(C)C)cc2C(=O)N([C@H](C)CO)C[C@@H]1C | inactive
CCOC(=O)c1cn(CC)c2cc3c(cc2c1=O)OCO3 | inactive
Cc1ccc(NC(=O)c2cc(-c3cc(Cl)ccc3C)n[nH]2)cc1NS(C)(=O)=O | inactive
O=C(NCc1ccccc1)[C@H]1CCCN1C(=O)[C@@H]1CCCN1C(=O)c1ccc(Cl)cc1Cl | inactive
O=C(NCc1ccccc1)c1ccccc1 | inactive
Cc1noc(C)c1NC(=O)Nc1cccc2c1O[C@@H](CN(C)S(=O)(=O)c1ccc(F)cc1)[C@@H](C)CN([C@@H](C)CO)C2=O | inactive
C=CCOc1ccccc1CNn1c(C)n[nH]c1=S | inactive
Fc1ccc(CNC2CCN(Cc3ccccc3)CC2)cc1 | inactive
CN(Cc1ccccc1)C(=O)c1nc[nH]c1C(=O)N1CCN(C(=O)OC(C)(C)C)CC1 | inactive
COC(=O)C[C@H]1CC[C@H]2[C@@H](COc3ccc(NC(=O)c4cnccn4)cc3C(=O)N2C)O1 | inactive
CS(=O)(=O)NCc1ccc(C(=O)NCCOc2ccccc2)cc1 | inactive
CCCCOc1ccc(C(=O)NCCOc2cccc(OC)c2)cc1 | inactive
Cc1c(Cl)cccc1NC(=O)CNC(=O)C1CC(=O)N(C2CCCC2)C1 (centres undefined) | inactive
Cc1noc(C)c1NC(=O)Nc1ccc2c(c1)C(=O)N([C@@H](C)CO)C[C@H](C)[C@@H](CN(C)C(=O)CCCN(C)C)OCCCC[C@@H](C)O2 | inactive
CN(C)CCCNC(=O)OC1CC2CC1[C@H]1CCCCN1C2=O (some centres undefined) | inactive
CCCNC(=O)OC1CC2CC1[C@H]1CCCCN1C2=O (some centres undefined) | inactive
O=C(NCc1ccccn1)C(=O)NCC1OCCN1S(=O)(=O)c1ccc(Br)cc1 (centres undefined) | inactive
COc1ccc(Cl)cc1NC(=O)CN(C)C(=O)C1COc2ccccc2O1 (centres undefined) | inactive
Cc1noc(C)c1S(=O)(=O)Nc1ccc2c(c1)C(=O)N([C@@H](C)CO)C[C@@H](C)[C@H](CN(C)C(=O)Nc1ccccc1)OCCCC[C@@H](C)O2 | inactive
Cc1cc(C)n2c(Nc3ccc4c(c3)OCCO4)c(CC(C)C)nc2n1 | inactive
Cc1cc(C)n2c(NC3CCCCC3)c(-c3ccccn3)nc2n1 | inactive
Cc1ccc(S(=O)(=O)N2CCN(C(=O)C(O)c3ccccc3)CC2)cc1 (centres undefined) | inactive
COC(=O)C[C@@H]1OC[C@H](Cc2ccccc2)N1S(=O)(=O)c1ccc(C)cc1 | inactive
Cc1ccc(S(=O)(=O)N2CCN(C(=O)COC(=O)Cc3ccc(Cl)cc3)CC2)c(C)c1 | inactive

Compound | outcome
COc1ccc(C(C(=O)NCc2ccccc2)n2c(-c3ccncc3)nc3ccccc32)cc1 (centres undefined) | inactive
CN(C)c1ccc(CNS(=O)(=O)c2ccc3c(c2)C(C)(C)C(=O)N3C)cc1 | inactive
C[C@H]1CCCCO[C@H](CN(C)S(=O)(=O)c2ccc(Cl)cc2)[C@@H](C)CN([C@@H](C)CO)C(=O)c2cc(NC(=O)Cc3ccccc3)ccc2O1 | inactive
COc1ccccc1CCNS(=O)(=O)CCNC(=O)c1ccc2c(c1)OCO2 | inactive
COc1ccc(C2=Nn3c(nnc3-c3ccccc3Cl)SC2)cc1OCC1CC1 | inactive
COc1ccc(OC)c(S(=O)(=O)N2CCN(c3c(C)cccc3C)CC2)c1 | inactive
COc1ccc(-c2cnc3c(NC(C)=O)cc(-c4ccccc4OC)cn23)cc1OC | inactive
CCCNC(=O)N1C[C@H](O)COC[C@@H]2O[C@@H](CC(=O)N3CCOCC3)CC[C@H]21 | inactive
COc1ccc(C(C)(NC(C)=O)c2nc(-c3cccc(F)c3)cs2)cc1 (centres undefined) | inactive
O=C(CCc1nc2ccccc2c(=O)[nH]1)N1CCCc2ccccc21 | inactive
C[C@@H]1CN([C@@H](C)CO)C(=O)c2cc(C#CCc3ccccc3)cnc2O[C@@H]1CN(C)C(=O)C1CCOCC1 | inactive
c1ccc(-c2csc(-c3ccc(-c4csnn4)cc3)n2)cc1 | inactive
O=C(NCC1CC1)C1(S(=O)(=O)c2ccccc2)CC=CC1 | inactive
CCOC(=O)CN1CC23C=CC(O2)C(C(=O)NCCc2ccccc2)C3C1=O (centres undefined) | inactive
CCOC(=O)N1CCN(Cc2nc3cc(NC(=O)CC)ccc3n2CC)CC1 | inactive
COc1cc(NC(C)=O)c2ncccc2c1Br | inactive
COc1ccc(CN2CCC[C@]3(N[C@H](c4ccc(OC)cc4)[C@@H]4C(=O)N(C)C(=O)[C@@H]43)C2=O)cc1 | inactive
O=C(O)CNC(=O)c1ccc(NS(=O)(=O)c2ccc3ccccc3c2)cc1 | inactive
Cc1cc(Br)ccc1NC(=O)CN(C)C(=O)COc1cccc2c1OC(C)(C)C2 | inactive
O=C1N2CCCCC1(c1ccccc1)CCCC2 | inactive
COCCCN1C(=O)C(CC(=O)NC2CCCCC2)CC(C(=O)N(C(C)C)C(C)C)=C1C (centres undefined) | inactive
COc1ccc(N(CC(=O)N2CCN(C)CC2)S(=O)(=O)c2cc(C)ccc2OC)cc1Cl | inactive
O=C(Nc1ccc(S(=O)(=O)NC2=NCCCCC2)cc1)c1cccs1 | inactive
COc1ccc(-c2ccccc2)cc1NC(=O)c1cccs1 | inactive

Compound | outcome
CC(C)NC(=O)N(C)C[C@@H]1Oc2ccc(NC(=O)Cc3cn(C)c4ccccc34)cc2C(=O)N([C@@H](C)CO)C[C@H]1C | inactive
OC(COC(c1ccc(Cl)cc1)c1ccc(Cl)cc1)CN1CCN(c2ccccn2)CC1 (centres undefined) | inactive
CCN(CC)c1ccc(/C=N/N2C(=O)c3ccccc3C2=O)c(O)c1 | inactive
CCc1ccccc1OCC(=O)NNCC(=O)Nc1cccc(C#N)c1 | inactive
COc1cccc(NC(=O)CCN2C(=O)C3CC=CCC3C2=O)c1 (centres undefined) | inactive
CC(=O)N1[C@H](CO)[C@@H](c2ccc(-c3cccc(F)c3)cc2)[C@H]1CNC(=O)C1CC1 | inactive
COc1ccc([C@H]2C[C@@H](n3cc(C4CC4)nn3)[C@H](O)CN2Cc2cccs2)cc1 | inactive
C[C@H](NC(=O)C1CCN(S(=O)(=O)c2ccccc2)CC1)C(=O)NCc1cccnc1 | inactive
COc1ccc(C(=O)N2CCCCC2c2cc(C(=O)NCc3cccnc3)no2)cc1 (centres undefined) | inactive
CC(C)[C@H](NC(=O)c1cccs1)C(=O)N1CCC[C@H]1C(=O)NCc1ccccc1 | inactive
O=C(Nc1ccc2c(c1)CCC2)c1ccccc1 | inactive
Cc1cccc(C(=O)OCC(=O)NCc2ccc(Cl)cc2)c1 | inactive
CN1CCC(=O)N([C@H](COc2ccccc2)Cc2ccccc2)CC1 | inactive
CSc1ccccc1OCc1cc(C(=O)N2CCc3[nH]cnc3C2c2ccccn2)no1 (centres undefined) | inactive
CN1C(c2ccccc2)CCOS1(=O)=O (centres undefined) | inactive
C=CCOc1ccc(CNCc2cccnc2)cc1OCC | inactive
Cc1nc2c(OCCC3CCCCC3)cccn2c1N(C)C(=O)CCC1CCCC1 | inactive
Cc1csc(-c2nc3ccccc3n2C(C(=O)NC(C)(C)C)c2ccccc2)c1 (centres undefined) | inactive
Cc1ccc(-c2nc3ccccc3n2C(C(=O)NC(C)(C)C)C2CC2)cc1 (centres undefined) | inactive
CCOc1ccc(OCC(=O)N(C)c2c(N)n(Cc3ccccc3)c(=O)[nH]c2=O)cc1 | inactive
CC#CCN1C(=O)N[C@@H](c2ccccc2)C(C(=O)OC)=C1C | inactive
C[C@@H]1CN([C@H](C)CO)C(=O)c2cc(NC(=O)c3ccncc3)ccc2O[C@@H](C)CCCCO[C@H]1CN(C)C | inactive
COc1ccc2c(=O)cc(-c3ccncc3)oc2c1OC | inactive
CCOC(=O)C1=C(C)NC(=O)C(C#N)C1c1ccncc1 (centres undefined) | inactive

Compound | outcome
CCc1cc(=O)oc2cc(OCC(=O)NC3CC(C)(C)NC(C)(C)C3)ccc12 | inactive
Cc1cc(OCC(=O)NC2CC(C)(C)NC(C)(C)C2)c(C)cc1Br | inactive
CCOC(=O)C1(Cc2ccccc2C)CCCN(C(=O)c2cc(C3CC3)[nH]n2)C1 (centres undefined) | inactive
N#CC(Cc1ccccc1OC(F)F)c1nc2ccccc2[nH]1 (centres undefined) | inactive
CC(=O)NC[C@H]1[C@H](c2ccc(-c3ccccc3F)cc2)[C@@H](CO)N1C(=O)C1CC1 | inactive
O=C(COC(=O)c1ccc2c(c1)OCO2)NC1CCCCC1 | inactive
COCCNC(=O)C1(C)CCCN(C(=O)c2ccc(C(F)(F)F)cc2)C1 (centres undefined) | inactive
CO[C@@H]1CN(C)C(=O)c2cc(NC(=O)c3ccccc3)ccc2OC[C@H](C)N(C(=O)C2CC2)C[C@@H]1C | inactive
COc1cc(C(=S)N2CCCCC2)ccc1OCC(=O)Nc1ccc(F)cc1 | inactive
O=C(O)C1CCCCC1C(=O)N1CCN(S(=O)(=O)c2ccc(F)cc2)CC1 (centres undefined) | inactive
O=C(NCCCC1CCCC1)C1CCC(=O)N(Cc2cccc(C(F)(F)F)c2)C1 (centres undefined) | inactive
COc1ccc(NC(=O)Nc2ccc3c(c2)C(=O)N([C@@H](C)CO)C[C@H](C)[C@H](CN(C)Cc2ccc(C(=O)O)cc2)OCCCC[C@H](C)O3)cc1 | inactive
O=C1NC[C@H](Cc2ccccc2)N(CC2CCN(CCCCc3ccccc3)CC2)C1=O | inactive
O=C1[C@@H](Oc2ccccc2)[C@@H](c2ccncc2)N1c1ccccc1 | inactive
COc1cccc(OCc2cc(C(=O)N(C)CCC3CCCCO3)no2)c1 (centres undefined) | inactive
COc1cc(C(=S)N2CCCC2)ccc1OCc1ccc(C)cc1 | inactive
O=S(=O)(NCCC1=CCCCC1)c1ccc(Br)cc1 | inactive
F[B-](F)(F)c1cnc2ccccc2c1 | inactive
Cn1cccc1C(=O)OCC(=O)NC(=O)c1ccc(Cl)cc1 | inactive
C[C@H](CO)N1C[C@H](C)[C@@H](CN(C)C(=O)Nc2ccc(C(F)(F)F)cc2)OCCCC[C@H](C)Oc2ccc(NS(=O)(=O)c3cccs3)cc2C1=O | inactive
Cc1noc(C)c1NC(=O)Nc1ccc2c(c1)C(=O)N([C@@H](C)CO)C[C@@H](C)[C@@H](CN(C)Cc1ccccc1)OCCCC[C@@H](C)O2 | inactive
CNC[C@@H]1OCCCC[C@H](C)Oc2ccc(NS(=O)(=O)c3c(C)noc3C)cc2C(=O)N([C@@H](C)CO)C[C@H]1C | inactive
